PubChem BioAssay (Tox21)
“And” between values parts separate entries of the source, which are not always exact repeats. Identical values can stand only once. Inconclusive results are not listed. A call without a number means that no potency is given here. A structure can be active in one record and inactive in another. The source made the active and inactive calls. Unless noted, the call rests on the fitted dose curve; in most records, active means well fitted curve in the direction sought with a large enough effect in the repeat runs; inconclusive means weak or mixed curves; inactive means no such curve, though single readings can be large; an effect the other way counts as inactive or inconclusive.

How the values were obtained:
[1] = qHTS assay to identify small molecule antagonists of the thyroid receptor (TR) signaling pathway - cell viability counter screen (AID 743064); further: nearly all actives have a fitted effect of over 50% in size
Method in brief: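 In-well cytotoxicity read by CellTiter-Fluor (30 min, 37 C) following 23.5 h exposure of GH3 cells bearing a TRE-luciferase sensor. Compounds were added alongside 1 nM (final) T3 to drive TR transactivation.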

[2] = system: thyroid hormone receptor (rat, GH3 cells); test: qHTS assay to identify small molecule agonists of the thyroid receptor (TR) signaling pathway (AID 743066; calls by dose curve)
[3] = qHTS assay to identify small molecule antagonists of the estrogen receptor alpha (ER-alpha) signaling pathway - cell viability counter screen (AID 743074; calls by dose curve;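 further: HEK293 cells carrying ER-alpha-UAS-bla reporter stimulated with 17beta-estradiol; nearly all actives have a fitted effect of over 45% in size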)
[4] = biological target: Estrogen receptor (Homo sapiens) (UniProt P03372); test: qHTS assay to identify small molecule agonists of the estrogen receptor alpha (ER-alpha) signaling pathway (AID 743075; calls by dose curve)
[5] = biological target: Estrogen receptor (Homo sapiens) (UniProt P03372); test: qHTS assay to identify small molecule agonists of the estrogen receptor alpha (ER-alpha) signaling pathway using the BG1 cell line (AID 743079); further: nearly all actives have a fitted effect of over 20% in size
[6] = qHTS assay to identify small molecule antagonists of the estrogen receptor alpha (ER-alpha) signaling pathway using the BG1 cell line (AID 743080; calls by dose curve;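 further: BG1 cells stimulated with 17beta-estradiol alongside compound; series mostly up to about 70 µM; nearly all actives have a fitted effect of over 25% in size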)
Method in brief: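 BG1Luc4E2, endogenous ER-alpha, 4xERE-luc; 5 d charcoal-stripped FBS, phenol red free; 24 h plating; cpd + 17beta-estradiol 21.5 h, 37 C/5% CO2; CellTiter-Fluor viability 30 min, then ONE-Glo luciferase 30 min RT.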

[7] = qHTS assay to identify small molecule antagonists of the estrogen receptor alpha (ER-alpha) signaling pathway using the BG1 cell line - cell viability counter screen (AID 743081);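 further: compound given together with 17beta-estradiol as the ER stimulus; nearly all actives have a fitted effect of over 45% in size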; further: potency means the concentration at half of the fitted maximal effect
[8] = biological target: Aromatase (Homo sapiens) (UniProt P11511); test: qHTS assay to identify aromatase inhibitors (AID 743083); further: series mostly up to about 70 µM; nearly all actives have a fitted effect of over 55% in size
[9] = qHTS assay to identify aromatase inhibitors - cell viability counter screen (AID 743084);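 further: cells stimulated with testosterone during compound exposure; nearly all actives have a fitted effect of over 55% in size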
[10] = biological target: Aryl hydrocarbon receptor (Homo sapiens) (UniProt P35869); test: qHTS assay to identify small molecule that activate the aryl hydrocarbon receptor (AhR) signaling pathway (AID 743085); further: nearly all actives have a fitted effect of over 15% in size; further: potency means the concentration at half of the fitted maximal effect;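 on activation: HG2L7.5c1 human HepG2 liver cells with stably integrated DRE-driven firefly reporter; series mostly up to about 70 µM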
Method in brief: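 Luminescence (ONE-Glo) from a dioxin-responsive-element luciferase reporter in HG2L7.5c1 HepG2 cells after 24 hr compound exposure at 37C; viability measured by CellTiter-Fluor fluorescence beforehand.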

[11] = qHTS assay to identify small molecule that activate the aryl hydrocarbon receptor (AhR) signaling pathway - cell viability counter screen (AID 743086); further: nearly all actives have a fitted effect of over 45% in size; further: potency means the concentration at half of the fitted maximal effect
Method in brief: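 HepG2-AhR-luc (HG2L7.5c1) cells, 4000/well, treated 24 h at 37 C with compound; viability measured as CellTiter-Fluor fluorescence after 30 min in the same wells as the luciferase read.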

[12] = biological target: Peroxisome proliferator-activated receptor gamma (Homo sapiens) (UniProt P37231); test: qHTS assay to identify small molecule agonists of the peroxisome proliferator-activated receptor gamma (PPARg) signaling pathway (AID 743094; active means well fitted activation curve with a large enough effect in the signal ratio in the repeat runs, not every such curve was filed as active; the % refers to the signal ratio)
Method in brief: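 GeneBLAzer PPARg UAS-bla HEK293H cells carrying a stably integrated beta-lactamase reporter were pre-incubated 5 h at 37C, then exposed to compounds in DMSO for 17 h at 37C; LiveBLAzer B/G FRET substrate was added for 1 h at room temperature and fluorescence read.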

[13] = qHTS assay for small molecule agonists of the antioxidant response element (ARE) signaling pathway - cell viability counter screen (AID 743203; calls by dose curve; further: nearly all actives have a fitted effect of over 55% in size)
Method in brief: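 CellSensor ARE-bla HepG2 cells, 2,000 per well, rested 5 hrs at 37C/5% CO2, then exposed to compound in DMSO for 16 hrs; viability read as CellTiter-Glo luminescence after 30 min at room temperature, in the reporter wells.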

[14] = qHTS assay for small molecule activators of the heat shock response signaling pathway - cell viability counter screen (AID 743209); further: nearly all actives have a fitted effect of over 50% in size
Method in brief: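 CellSensor HSE-bla HeLa cells, plated overnight at 37 C/5% CO2, were exposed to compounds in DMSO for 5 h at 37 C. Viability was then read in the same wells by CellTiter-Glo luminescence after 30 min at room temperature.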

[15] = qHTS assay for small molecule activators of the heat shock response signaling pathway (AID 743210; active means well fitted activation curve with a large enough effect in the signal ratio in the repeat runs, with a control signal flat, not every such curve was filed as active; the % refers to the signal ratio; further: series mostly up to about 63 µM)
Method in brief: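 HSE-bla HeLa cells (beta-lactamase reporter under heat shock response elements), plated overnight, then exposed to compounds 5 h at 37 C; LiveBLAzer B/G FRET substrate added, 2.5 h at room temperature, fluorescence intensity read.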

[16] = qHTS assay to identify small molecule antagonists of the thyroid receptor (TR) signaling pathway (AID 743065); further: nearly all actives have a fitted effect of over 55% in size; further: potency means the concentration at half of the fitted maximal effect
Method in brief: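 GH3.TRE-Luc rat pituitary cells (two TREs driving luciferase) were dosed with compound, then stimulated with 1 nM T3 (final) for 23.5 h at 37 C. ONE-Glo luminescence was the read-out, with CellTiter-Fluor fluorescence as the cytotoxicity counter-screen.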

[17] = qHTS assay to identify small molecule antagonists of the peroxisome proliferator-activated receptor gamma (PPARg) signaling pathway - cell viability counter screen (AID 743194); conditions: Potency: co-treated with 50 nM rosiglitazone; further: nearly all actives have a fitted effect of over 55% in size
Method in brief: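 Cytotoxicity counter screen in PPARg-bla HEK293H cells, same wells as reporter assay. Compounds plus 50 nM rosiglitazone (final) for 17 h at 37 C, then viability read by CellTiter-Glo luminescence.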

[18] = biological target: Estrogen receptor (Homo sapiens) (UniProt P03372); test: qHTS assay to identify small molecule antagonists of the estrogen receptor alpha (ER-alpha) signaling pathway (AID 743069; active means well fitted curve in the direction sought with a large enough effect in the signal ratio in the repeat runs, not every such curve was filed as active; the % refers to the signal ratio)
Method in brief: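 HEK293 ER-alpha-UAS-bla GripTite cells, held overnight in 2% charcoal-stripped FBS, 5,000 cells/well, preincubated 4 h, then compound plus 17beta-estradiol for 18 h at 37C. Beta-lactamase read by LiveBLAzer B/G FRET substrate, 2 h at room temperature.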

[19] = qHTS assay for small molecule agonists of the antioxidant response element (ARE) signaling pathway (AID 743202; active means well fitted activation curve with a large enough effect in the signal ratio in the repeat runs, not every such curve was filed as active; the % refers to the signal ratio)
Method in brief: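 ARE-bla HepG2 cells (beta-lactamase reporter under the antioxidant response element), plated 5 hours, then exposed to compounds 16 hours at 37 C. LiveBLAzer B/G FRET substrate added for 2 hours at room temperature; fluorescence intensity read.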

[20] = biological target: Peroxisome proliferator-activated receptor gamma (Homo sapiens) (UniProt P37231); test: qHTS assay to identify small molecule antagonists of the peroxisome proliferator-activated receptor gamma (PPARg) signaling pathway (AID 743191; calls by dose curve; further: nearly all actives have a fitted effect of over 30% in size; further: potency means the concentration at half of the fitted maximal effect)
Method in brief: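 GeneBLAzer PPARg UAS-bla HEK293H cells, 5 h post-plating, exposed to compounds 17 h at 37C. LiveBLAzer B/G FRET substrate added for 1 h at room temperature; beta-lactamase reporter read by fluorescence intensity.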

Sequence of Estrogen receptor (Homo sapiens) (P03372 whole entry, looked up): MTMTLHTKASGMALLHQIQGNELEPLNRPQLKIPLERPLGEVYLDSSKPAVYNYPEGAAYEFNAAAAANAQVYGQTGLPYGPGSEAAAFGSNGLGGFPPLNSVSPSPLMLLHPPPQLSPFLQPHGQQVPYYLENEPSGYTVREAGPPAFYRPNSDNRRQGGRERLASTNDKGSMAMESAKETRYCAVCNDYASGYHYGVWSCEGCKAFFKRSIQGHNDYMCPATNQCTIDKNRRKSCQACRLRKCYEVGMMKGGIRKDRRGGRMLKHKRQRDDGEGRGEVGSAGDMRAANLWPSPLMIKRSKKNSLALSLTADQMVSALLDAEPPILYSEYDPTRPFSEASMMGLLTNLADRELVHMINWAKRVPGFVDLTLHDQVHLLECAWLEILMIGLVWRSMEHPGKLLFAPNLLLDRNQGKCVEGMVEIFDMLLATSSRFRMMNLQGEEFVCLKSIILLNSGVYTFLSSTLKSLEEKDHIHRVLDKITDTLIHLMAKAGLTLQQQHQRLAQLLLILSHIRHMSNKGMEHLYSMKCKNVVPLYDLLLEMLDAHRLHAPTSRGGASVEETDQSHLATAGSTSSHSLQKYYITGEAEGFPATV
Sequence of Aryl hydrocarbon receptor (Homo sapiens) (P35869 whole entry, looked up): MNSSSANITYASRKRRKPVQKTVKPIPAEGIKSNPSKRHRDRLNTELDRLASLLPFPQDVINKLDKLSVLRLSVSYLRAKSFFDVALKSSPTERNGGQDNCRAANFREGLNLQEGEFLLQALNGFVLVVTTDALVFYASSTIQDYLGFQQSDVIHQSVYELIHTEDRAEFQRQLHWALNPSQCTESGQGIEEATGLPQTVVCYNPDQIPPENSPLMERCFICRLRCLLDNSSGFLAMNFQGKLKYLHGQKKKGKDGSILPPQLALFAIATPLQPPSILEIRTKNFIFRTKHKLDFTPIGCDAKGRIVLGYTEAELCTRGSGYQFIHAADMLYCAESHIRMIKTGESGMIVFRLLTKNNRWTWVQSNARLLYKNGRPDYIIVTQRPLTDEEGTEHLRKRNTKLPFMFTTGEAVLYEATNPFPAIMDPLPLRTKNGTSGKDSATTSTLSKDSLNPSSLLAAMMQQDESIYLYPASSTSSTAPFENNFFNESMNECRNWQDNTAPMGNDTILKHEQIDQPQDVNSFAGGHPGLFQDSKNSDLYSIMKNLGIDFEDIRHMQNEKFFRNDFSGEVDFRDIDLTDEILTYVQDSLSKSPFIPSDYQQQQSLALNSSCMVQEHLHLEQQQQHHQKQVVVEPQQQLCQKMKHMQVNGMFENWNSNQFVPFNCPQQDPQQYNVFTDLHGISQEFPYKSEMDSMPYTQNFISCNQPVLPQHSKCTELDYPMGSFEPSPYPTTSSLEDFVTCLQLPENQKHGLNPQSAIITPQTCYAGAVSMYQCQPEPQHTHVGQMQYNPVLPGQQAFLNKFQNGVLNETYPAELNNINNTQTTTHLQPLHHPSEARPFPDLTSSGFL
Sequence of Aromatase (Homo sapiens) (P11511 whole entry, looked up): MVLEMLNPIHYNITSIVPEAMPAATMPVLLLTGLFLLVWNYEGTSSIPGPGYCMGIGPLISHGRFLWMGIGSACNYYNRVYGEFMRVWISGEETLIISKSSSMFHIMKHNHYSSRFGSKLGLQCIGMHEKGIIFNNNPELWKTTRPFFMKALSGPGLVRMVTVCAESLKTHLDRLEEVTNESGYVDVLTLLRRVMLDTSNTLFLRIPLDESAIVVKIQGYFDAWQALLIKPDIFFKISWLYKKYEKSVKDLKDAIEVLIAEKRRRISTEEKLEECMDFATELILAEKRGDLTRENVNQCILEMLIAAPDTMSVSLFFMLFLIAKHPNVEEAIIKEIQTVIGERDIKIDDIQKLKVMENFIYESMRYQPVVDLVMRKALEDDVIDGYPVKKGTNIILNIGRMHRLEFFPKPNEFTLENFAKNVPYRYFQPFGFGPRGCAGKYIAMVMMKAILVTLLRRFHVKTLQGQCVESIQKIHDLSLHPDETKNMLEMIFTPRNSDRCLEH
Sequence of Peroxisome proliferator-activated receptor gamma (Homo sapiens) (P37231 whole entry, looked up): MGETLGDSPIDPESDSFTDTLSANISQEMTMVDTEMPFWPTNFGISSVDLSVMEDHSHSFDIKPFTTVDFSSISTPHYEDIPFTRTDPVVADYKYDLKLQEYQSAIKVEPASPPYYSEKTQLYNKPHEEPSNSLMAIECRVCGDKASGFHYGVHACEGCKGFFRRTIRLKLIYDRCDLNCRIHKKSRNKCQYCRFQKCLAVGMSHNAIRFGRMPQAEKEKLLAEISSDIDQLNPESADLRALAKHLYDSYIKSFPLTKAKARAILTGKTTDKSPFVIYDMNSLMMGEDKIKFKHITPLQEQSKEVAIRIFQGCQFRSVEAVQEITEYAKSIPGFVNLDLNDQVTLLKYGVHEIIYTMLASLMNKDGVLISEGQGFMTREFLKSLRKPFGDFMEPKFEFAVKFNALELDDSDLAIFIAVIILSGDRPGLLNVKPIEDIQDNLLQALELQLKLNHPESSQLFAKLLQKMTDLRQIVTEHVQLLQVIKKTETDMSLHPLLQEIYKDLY

| SMILES | Potency [1] | Potency [2] | Potency [3] | Potency [4] | Potency [5] | Potency [6] | Potency [7] | Potency [8] | Potency [9] | Potency [10] | Potency [11] | Potency [12] | Potency [13] | Potency [14] | Potency [15] | Potency [16] | Potency [17] | Potency [18] | Potency [19] | Potency [20] |
| --- | --- | --- | --- | --- | --- | --- | --- | --- | --- | --- | --- | --- | --- | --- | --- | --- | --- | --- | --- | --- |
| CN(C)C(=O)Nc1cccc(OC(=O)NC(C)(C)C)c1 | inactive | inactive | inactive | inactive | inactive | inactive | inactive | inactive | inactive | inactive | inactive | inactive | inactive | inactive | inactive | – | – | – | – | – |
| Nc1ccccc1C(=O)OCCc1ccccc1 | inactive | inactive | inactive | – | – | – | inactive | – | inactive | 30.6 µM (active) | inactive | inactive | inactive | inactive | inactive | inactive | inactive | – | – | – |
| O=C(O)c1cc(I)cc(I)c1I | inactive | inactive | inactive | inactive | inactive | inactive | inactive | inactive | inactive | inactive | inactive | – | inactive | inactive | inactive | – | inactive | inactive | – | – |
| Cc1ncc(C[n+]2csc(CCO)c2C)c(N)n1 | inactive | inactive | inactive | – | – | – | inactive | inactive | inactive | inactive | inactive | – | inactive | inactive | – | – | inactive | – | inactive | – |
| CCCCCCCCP(=O)(O)O | inactive | inactive | inactive | – | – | – | inactive | inactive | inactive | – | inactive | – | inactive | inactive | inactive | inactive | inactive | – | – | – |
| C[C@]12CC[C@H]3[C@@H](CCC4=CC(=O)CC[C@@H]43)[C@@H]1CC[C@@H]2OC(=O)CCc1ccccc1 | inactive | inactive | inactive | – | – | – | – | – | inactive | inactive | inactive | inactive | inactive | inactive | inactive | – | inactive | – | – | inactive |
| CC1(C)[C@H](C(=O)O[C@H](C#N)c2cccc(Oc3ccccc3)c2)[C@@H]1C=C(Br)Br | inactive | inactive | – | – | – | – | inactive | inactive | inactive | inactive | inactive | – | inactive | inactive | – | inactive | inactive | – | – | – |
| O=C1CC[C@@]2(O)[C@H]3Cc4ccc(O)c5c4[C@@]2(CCN3CC2CC2)[C@H]1O5 | inactive | inactive | inactive | – | – | – | inactive | inactive | inactive | inactive | inactive | – | inactive | inactive | inactive | inactive | inactive | – | – | – |
| O=C(O)C(O)C(O)C(=O)O (stereo not given) | inactive | inactive | inactive | inactive | inactive | inactive | inactive | inactive | inactive | inactive | inactive | – | inactive | inactive | – | – | inactive | inactive | inactive | – |
| COc1ccc(C(=O)c2c(C)n(CCN3CCOCC3)c3ccccc23)cc1 | inactive | inactive | inactive | – | – | – | – | inactive | inactive | – | inactive | inactive | inactive | inactive | inactive | – | inactive | – | inactive | – |
| CN1CC[C@]23c4c5ccc(O)c4O[C@H]2[C@@H](O)C=C[C@H]3[C@H]1C5 | inactive | inactive | inactive | – | – | inactive | inactive | inactive | inactive | inactive | inactive | inactive | inactive | inactive | – | – | inactive | – | inactive | inactive |
| O=C(O)COc1cc(Cl)c(Cl)cc1Cl | inactive | inactive | – | – | – | – | inactive | inactive | inactive | inactive | inactive | inactive | inactive | inactive | inactive | 54.5 µM (active) | inactive | – | – | – |
| CN1C[C@H](C(=O)N[C@]2(C)O[C@@]3(O)[C@@H]4CCCN4C(=O)[C@H](Cc4ccccc4)N3C2=O)C=C2c3cccc4[nH]cc(c34)C[C@H]21 | inactive | inactive | inactive | inactive | inactive | inactive | 16.8 µM (active) and 27.4 µM (active) | inactive | inactive | – | 21.8 µM (active) and inactive | inactive | inactive | inactive | – | – | inactive | – | – | 43.8 µM (active) and inactive |
| O=C1NC(=O)C(=O)C(=O)N1 | inactive | inactive | inactive | inactive | inactive | inactive | inactive | inactive | inactive | inactive | inactive | inactive | inactive | inactive | – | – | inactive | inactive | inactive | – |
| CCC1CCC(=O)O1 (stereo not given) | inactive | inactive | inactive | – | – | – | inactive | – | – | – | inactive | – | inactive | inactive | inactive | inactive | – | – | inactive | – |
| CCC1(C2=NCCN2)Cc2ccccc2O1 (stereo not given) | inactive | inactive | inactive | inactive | inactive | inactive | inactive | inactive | inactive | inactive | inactive | inactive | inactive | inactive | inactive | – | inactive | – | inactive | inactive |
